Shown are actives, neighbours in structure and some others; about 7.3% of the full set was active somewhere.
FMDV antiviral = High Throughput Screening for Foot and Mouth Disease Virus Antivirals | FMDV antiviral cell-based qHTS | AID 1159524, 2015 | Potency, µM (doses to about 57.9 µM), for the others: at the highest dose activity change, negative = inhibition, usual class: inhibitors | 1.2% of 410,000 active; calls by dose curve; tested in HEK293T cells; further: read-out not given here; potency means the concentration at half of the fitted maximal effect; nearly all actives have a fitted effect of over 45% in size
AmpC inh no detg = qHTS Inhibitors of AmpC Beta-Lactamase (assay without detergent); P00811; AmpC nitrocefin hydrolysis, absorbance 480 nm, 0.0001% Triton; Potency, µM (top dose mostly 57.1 µM), without a hit: at the top dose activity change, negative = inhibition, most hits filed as inhibitors; 0.52% of 330,000 active;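 further: potency means the concentration at half of the fitted maximal effect; plate controls were no compound for no effect and no enzyme for full effect; nearly all actives have a fitted effect of over 20% in size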
Target sequence (P00811 whole entry, looked up): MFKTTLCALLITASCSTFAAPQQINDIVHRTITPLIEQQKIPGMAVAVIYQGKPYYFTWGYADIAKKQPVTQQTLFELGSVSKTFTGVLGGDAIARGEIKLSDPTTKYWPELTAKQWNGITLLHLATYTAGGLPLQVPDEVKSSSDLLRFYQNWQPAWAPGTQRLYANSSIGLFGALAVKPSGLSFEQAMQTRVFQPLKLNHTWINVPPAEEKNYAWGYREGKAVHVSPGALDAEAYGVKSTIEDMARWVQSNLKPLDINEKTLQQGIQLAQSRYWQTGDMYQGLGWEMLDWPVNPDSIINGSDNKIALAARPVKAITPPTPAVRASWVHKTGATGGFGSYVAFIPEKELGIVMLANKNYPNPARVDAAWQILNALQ
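AmpC (5.3 nM in the dispensed reagent) in 20 mM phosphate pH 7.0 with 0.01% (detergent screen) or 0.0001% Triton X-100 was preincubated with compounds for 15 min at room temperature. Nitrocefin was then added from an 800 uM solution, and hydrolysis was followed at 480 nm.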
HCMV antiviral = qHTS Assay for inhibitors of the human cytomegalovirus (HCMV); HFF cells, HCMV-luciferase reporter, 72 h; active compounds read low; activity change, negative = inhibition, % at 57.5 µM; 4.5% of 410,000 active; in the data active means activity change below about -60%; inconclusive means no clear call, values can overlap the other calls; inactive means above about -39%
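Inhibition of viral replication was scored as loss of reporter luminescence in HFFs infected with HCMV-luciferase (MOI 1 PFU/cell) for 72 h; compounds tested at 2 doses, normalized to buffer and Salinomycin controls.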
AmpC detergent = qHTS Inhibitors of AmpC Beta-Lactamase (assay with detergent). P00811. AmpC hydrolysis of nitrocefin, absorbance 480 nm, 0.01% Triton. Potency, µM (top dose mostly 114 µM), inactives show top-dose activity change, negative = inhibition, usual class: inhibitors. 0.041% of 370,000 active;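 further: potency means the concentration at half of the fitted maximal effect; 0% = no-compound wells and -100% = no-enzyme wells; nearly all actives have a fitted effect of over 25% in size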
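20 mM phosphate pH 7.0 + 0.01% (detergent screen) or 0.0001% Triton X-100; 5.3 nM AmpC reagent; cpd preinc 15 min RT; nitrocefin (800 uM stock) to start; A480 q20 s × 4 min; Activity was normalised to no-enzyme and no-compound control wells.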
HCV inhibitor = qHTS Assay for Inhibitors of Hepatitis C Virus (HCV); Huh7.5.1 HCVcc-Cre infection, luciferase reporter, 44 h; Potency, µM (series often up to 41.8 µM), for the others: at the top dose activity change, negative = inhibition, usual class: inhibitors; 3.4% of 340,000 active; further: potency means the concentration at half of the fitted maximal effect
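1,000 cells/well; 4 h culture; + compound; + HCVcc-Cre (~0.5 moi); 44 h; luciferase substrate, RT 15 min; read 15 sec.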
* hit, by the source's call; u = inconclusive; x = no result given; [ ] = dose if it differs, or a comment. Unless noted, the call rests on the fitted dose curve; in most records, active means well fitted curve in the direction sought with a large enough effect; inconclusive means small, poorly fitted or top-dose-only effect, or another doubt; inactive means no such curve, though single readings can be large; an effect the other way counts as inactive or inconclusive. Unless noted, on the % scale 0 is the no-effect control and ±100 the full control effect.

SMILES	FMDV antiviral	AmpC inh no detg	HCMV antiviral	AmpC detergent	HCV inhibitor
C=CC[C@@H](CC(=O)N(CCO)Cc1ccccc1)C(=O)NC[C@H](OC(=O)[C@@H](CC=C)Cc1ccc(F)cc1)c1ccccc1	14µM*	211%	-1	x	u
Cn1c(CNC(=O)CNS(=O)(=O)c2ccc(Br)cc2)cc(=O)n(C)c1=O	-7%	-1%	-38	-14%	12%
COc1ccc(C(=O)Nc2nc3c(s2)Cc2cc(OC)ccc2-3)cc1	10µM*	-23%	u	10%	13µM*
O=C1C=CC(=O)C(CNc2ccc(C(=O)OCc3ccccc3)cc2)=C1	0%	x	-23	x	10µM*
COc1cc2cc(CN(C(=O)NC3CCCCC3)C3CCCC3)c(=O)[nH]c2cc1OC	11%	-7%	-27	-9%	16%
CC(=O)Nc1ccc(S(=O)(=O)N(C)c2ccc(OCC(=O)Nc3ccccc3C(C)=O)cc2)cc1	u	21%	-35	-7%	u
CCOC(=O)C1=C(C)NC(C)=C(C(=O)OCC)C1C(=O)OCC(=O)N(C)Cc1ccccc1	-1%	103%	-13	x	u
CCc1cc([N+](=O)[O-])cc(CC)c1N	-23%	-10%	-20	-1%	11µM*
COc1ccc(NC(=O)CSc2nc(-c3ccc(F)cc3)c3cccc(C)c3n2)cc1	-15%	x	-20	23%	x
COc1nc(NC(=O)c2ccc(F)cc2)nc(OC)c1-c1ccccc1	-18%	-17%	-64*	-3%	u
C#CCOc1c(Br)cc(C2C(C(=O)OC)=C(C)NC3=C2C(=O)c2ccccc23)cc1OCC (centres undefined)	u	x	-63*	-1%	x
CCCCn1c(N)c(N(CCOC)C(=O)C2CCCN(C(=O)c3ccc(Cl)cc3)C2)c(=O)[nH]c1=O (centres undefined)	0%	-19%	-38	-15%	4%
O=C(Nc1cccc(NC(=O)c2cc([N+](=O)[O-])ccc2Cl)n1)c1cc([N+](=O)[O-])ccc1Cl	13µM*	x	x	x	1.1µM*
CCOC(=O)c1c(NC(=O)C2CCCCC2)sc2c1CCN(C(C)C)C2	0%	133%	8	-13%	7.9µM*
O=C(CSc1nnc(Cn2nnc3ccccc32)o1)N(Cc1ccc(F)cc1)c1ccccc1	x	-8%	-100*	u	1.6µM*
CCOc1ccc(C2CC(c3ccccc3C)n3nc(N)nc3N2)cc1 (centres undefined)	-23%	32µM*	1	-4%	-3%
Cc1ccc(C)c(OCCC(=O)OCC(=O)c2c(N)n(C)c(=O)n(C)c2=O)c1	-7%	67%	-4	-5%	-3%
COc1ccc(CNC(=S)Nc2ccc(-c3ccccc3)cc2)cc1	45%	14µM*	7	-7%	-13%
COc1cc2ncc(C(=O)c3ccc(C)cc3)c(N3CCCCC3)c2cc1OC	0%	x	-34	13%	x
C=CCN(c1ccccc1)S(=O)(=O)c1cccc(C(=O)N2CCCC2)c1	20%	36%	-26	-11%	-8%
CC1CCCN(Cc2nc3c(c(=O)n(C)c(=O)n3C)n2Cc2ccc(Cl)cc2Cl)C1 (centres undefined)	-9%	x	3	-6%	x
Cc1ccc(C(=O)Nc2cc(-c3nc4ncccc4o3)ccc2C)c(C)c1	-4%	x	4	20%	x
Cc1ccc(OCC(=O)Nc2ccc(S(=O)(=O)N(C)C3CCN(C)CC3)cc2)c(C)c1	-21%	154%	-7	3%	u
COc1ccc(CNC[C@H]2O[C@@H](n3ccc(=O)[nH]c3=O)[C@H](O)[C@@H]2O)cc1OC	-3%	x	-13	x	6.3µM*
CCOC(=O)c1ccc(N2C(=O)c3n[nH]c(-c4cccs4)c3C2c2ccc(C)cc2)cc1 (centres undefined)	-20%	x	3	2%	x
SMILES	FMDV antiviral	AmpC inh no detg	HCMV antiviral	AmpC detergent	HCV inhibitor
COC(=O)C1CCC(=O)N1C(c1ccc(OC)cc1)c1cc(OC)c(OC)c(OC)c1 (centres undefined)	0%	x	-81*	x	u
CCOc1ccc(-c2cc(CCCC(=O)NCCc3ccc(OCC)c(OCC)c3)no2)cc1	-10%	x	-39	-3%	x
COc1ccc(Cn2c(=O)c3[nH]cnc3n(-c3ccc(C)cc3)c2=O)cc1	-6%	-8%	15	-4%	u
CC1CCc2c(sc3nc(C4CC4)nc(N4CCN(C(=O)c5ccco5)CC4)c23)C1 (centres undefined)	25µM*	x	-86*	x	4.5µM*
O=C(Nc1ccc(OCc2cc(=O)n3c4c(sc3n2)CCCC4)cc1)c1ccccc1	-4%	x	-105*	5%	x
COC(=O)c1ccc(N2CCN(C)CC2)c(NC(=O)c2sc3ccccc3c2Cl)c1	-19%	x	-98*	x	u
CC(C)N1C[C@@H](Sc2ccccn2)C[C@H]1C(=O)Nc1ccc2c(c1)Nc1ccccc1CC2	-6%	x	x	x	x
CCCCCCCCCCCCCCCC[n+]1cccc2ccccc21	u	177%	-98*	-5%	4.5µM*
COc1c(C)cc(C(=O)C2CCCN(Cc3cccc(O)c3)C2)cc1C (centres undefined)	0%	-21%	15	-11%	13µM*
CC[C@]12c3[nH]c4ccc(Cl)cc4c3CCN1C(=O)[C@@H](CC(=O)NCc1ccco1)C[C@@H]2C(=O)N1CCN(C(=O)C2CC2)CC1	-14%	181%	2	x	3%
Cc1ccc(O)c(NC(=O)c2cccc(S(=O)(=O)N3CCCCC3)c2)c1	-8%	-27%	-25	-8%	11µM*
Cc1cccc(NC(=O)c2oc3ccccc3c2NC(=O)Cc2coc3cc(C)cc(C)c23)c1	-1%	x	-4	19%	x
CCCCCCCCn1cnc2c(N)c(C)c(C)cc21	-28%	85%	-13	u	1.6µM*
Cc1ccc2nc(SCC(=O)NCc3ccc(S(N)(=O)=O)cc3)[nH]c2c1	-5%	-22%	11	-10%	-8%
Cn1nccc1C(=O)N/N=C/c1c(O)ccc2ccccc12	46%	-27%	-99*	1%	0.89µM*
CC(c1ccccc1)n1c(SCC(=O)N2CC(=O)Nc3ccccc32)nc2ccccc2c1=O (centres undefined)	u	-10%	-81*	5%	u
O=C(CS(=O)(=O)c1cccc2nsnc12)N1CCN(c2ccc(F)cc2)CC1	-7%	x	-14	4%	x
CCOC(=O)C1CCCN(C(=O)c2ccccc2NC(=O)c2nsc3ccccc23)C1 (centres undefined)	-18%	x	0	17%	x
CC(C)c1c(C(=O)N(C)C2CCN(C)CC2)cnn1-c1nccc(-c2ccco2)n1	-4%	x	x	x	x
CCOc1ccc(C(c2c(O)nc(SC)[nH]c2=O)c2c(O)nc(SC)[nH]c2=O)cc1	-18%	x	86	x	9%
COC(=O)C1=C(C)N(c2cc(C)cc(C)c2)/C(=C/c2ccc(O)cc2)C1=O	u	-37%	-96*	3%	u
CC(=O)c1ccc(NC(=O)C(C)OC(=O)c2ccc(NS(=O)(=O)c3ccc(F)c(F)c3)cc2)cc1 (centres undefined)	-6%	-40%	-37	0%	13µM*
Cc1ccc(NC(=S)N/N=C2/CCCCc3ccccc32)cc1	24%	u	22	-11%	-22%

Source: PubChem
